# Test results as given in PubChem BioAssay (NCI).
# About 83,000 compounds went through this panel and 20% of them were active in at least one assay; those are over-represented in the sample as a whole.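 Assay: single dose, 48 h. Readout: percent growth (0 = no net growth; negative = cell death). Active: <10.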 Unmarked numbers belong to inactive results. Active and inactive are the calls of the source.
# Legend:
# Experiment in all cases: NCI-60 one-dose screen, 48 h (100 = growth as untreated, 0 = no growth, -100 = all killed)
# [1] = system: HCT-15 colon; conditions: 10 µM unless noted
# [2] = system: HT29 colon; conditions: 10 µM unless noted
# [3] = system: SNB-19 CNS; conditions: 10 µM unless noted
# [4] = system: U251 CNS; conditions: 10 µM unless noted
# [5] = system: SK-MEL-5 melanoma; conditions: 10 µM unless noted
# [6] = system: UACC-62 melanoma; conditions: 10 µM unless noted
# [7] = system: LOX IMVI melanoma; conditions: 10 µM
# [8] = system: SK-MEL-28 melanoma; conditions: 10 µM unless noted
# [9] = system: SK-MEL-2 melanoma; conditions: 10 µM unless noted
# [10] = system: EKVX NSCLC; conditions: 10 µM unless noted
# [11] = system: SN12C renal; conditions: 10 µM unless noted
# [12] = system: UO-31 renal; conditions: 10 µM unless noted
# [13] = system: TK-10 renal; conditions: 10 µM unless noted
# [14] = system: ACHN renal; conditions: 10 µM unless noted
# [15] = system: CAKI-1 renal; conditions: 10 µM unless noted
# [16] = system: A498 renal; conditions: 10 µM unless noted
# [17] = system: CCRF-CEM leukemia; conditions: 10 µM unless noted
# [18] = system: MOLT-4 leukemia; conditions: 10 µM unless noted
# [19] = system: PC-3 prostate; conditions: 10 µM unless noted
SMILES,growth [1],growth [2],growth [3],growth [4],growth [5],growth [6],growth [7],growth [8],growth [9],growth [10],growth [11],growth [12],growth [13],growth [14],growth [15],growth [16],growth [17],growth [18],growth [19]
CC12CC[C@@H]3[C@]4(C)COC(c5cn[nH]c5-c5cccc(Br)c5)O[C@@H]4CC[C@@]3(C)[C@@H]1CC(C1=CCOC1=O)O2 (stereo partly specified),23.3%,23.2%,51.2%,32.1%,3.56% (active),20.9%,-8.01% (active),34%,31.6%,28.2%,43.3%,14.9%,58.6%,26.5%,39.9%,81.8%,9.66% (active),4.43% (active),–
COc1ccc(-c2nc3cc(C)ccc3n2CC(=O)N=Nc2c(O)[nH]c3ccccc23)cc1,-64.7% (active),-28.2% (active),19.1%,5.59% (active),-93% (active),-37.2% (active),-63.5% (active),-57.5% (active),58%,46%,-91.7% (active),–,73.6%,-12.5% (active),53.3%,102%,79.1%,13.2%,–
CN(C)CCCNC(=O)c1cc(NC(=O)c2cc(NC(=O)c3ccc(C#Cc4ccccc4)cc3)cn2C)cn1C,-20.6% (active),-68.4% (active),24.7%,-91.6% (active),–,-33.1% (active),-100% (active),47.1%,-88.8% (active),27%,-18.5% (active),36.1%,42.9%,19.2%,18.6%,83.5%,-24.3% (active),-29.5% (active),-30.8% (active)
CN(C)CCOc1ccc(C(=O)C2[C@H](c3ccc(Cl)cc3)[C@@H](c3ccccc3)NC23C(=O)Nc2ccccc23)cc1 (stereo partly specified),12%,-69.3% (active),–,11.9%,83.7%,78.8%,-94.3% (active),94.6%,112%,77.2%,69.1%,59%,117%,88.3%,58%,112%,86.3%,-32.8% (active),41.9%
Cc1ccccc1[C@H]1C(C(=O)c2ccc(Cl)cc2)C2(N[C@@H]1c1ccccc1)C(=O)Nc1ccccc12 (stereo partly specified),-14% (active),-88.7% (active),16.2%,-58.1% (active),-72.2% (active),-83.5% (active),-100% (active),-34.3% (active),-76.3% (active),-15.6% (active),-94.9% (active),0.424% (active),-8.15% (active),-13.9% (active),3.96% (active),-8.76% (active),-13.8% (active),-18% (active),–
C=C1CCC2C3(C)COC(c4ccccc4)OC3CCC2(C)C1CC(NCc1ccccc1)C1=CCOC1=O (stereo unspecified),87.1%,73.5%,73.6%,77.3%,69.9%,70.1%,74.3%,94.2%,101%,73.8%,79.4%,–,76%,86.4%,58.1%,76.6%,101%,61.1%,31.6%
O=c1oc2ccc(Br)cc2cc1C1=CSc2nc3sc4c(c3c(=O)n2N=C1)CCCC4,95.1%,108%,97%,99.3%,–,71.7%,86.4%,105%,98.6%,97%,103%,69.8%,175%,99.4%,96.2%,177%,84.4%,93.2%,76.7%
COc1c(F)ccc(C(=O)Nc2ccc3nc(NC(=O)C4CCCN(S(=O)(=O)c5ccc(Br)c(F)c5)C4)sc3c2)c1F (stereo unspecified),73.6%,78.2%,81.9%,69.8%,85.7%,72%,78.9%,99.6%,88.6%,88.5%,87.7%,72.1%,–,81.5%,72.7%,112%,87.4%,42.5%,62.6%
CCCSc1nc(Nc2ccc(S(N)(=O)=O)cc2)c(C#N)c(-c2ccc(Cl)cc2)n1,21.7%,33.6%,28.2%,-14.8% (active),–,31.1%,-96.3% (active),73.8%,67.9%,50.6%,-16.2% (active),-68.6% (active),-16.4% (active),-66.8% (active),-54.5% (active),-41.8% (active),81.4%,50.4%,64.3%
